In the library only some 11% were active in any assay of this set; here they are far more common.
PNC inhibitor: blocks assembly of the perinucleolar compartment | PC3M PTB-GFP, PNC prevalence imaging, 16 h; hits give low values | actives 3.1% (n = 140,000) | activity change (PNC), negative = inhibition, % at 10 µM;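 active = readout at or below -70, meaning at least 70% loss of cells showing the perinucleolar compartment, a nuclear body marking cancer cells; inconclusive = readout between -30 and a set limit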;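 also: plate controls were DMSO wells for no effect and camptothecin positive control wells for full effect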
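Compounds are pinned in duplicate onto adhered PC3M cells stably expressing GFP-tagged PTB and incubated 16 h at 37 C. Cells are then fixed, nuclei stained with Hoechst, and PNC-positive cells counted.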
IMPase Li cell: IMPase inhibition in cells with lithium potentiation; CHO-M1 cells, IP1 TR-FRET (IP-One), carbachol + lithium; Potency, µM (highest dose often 59.4 µM), for inactives: at the highest dose activity, negative = IMPase inhibition, usual class: inhibitors; actives 0.35% (n = 210,000); active = well fitted curve in the direction sought with a large enough effect; inconclusive = small, poorly fitted or top-dose-only effect, or another doubt; inactive = no such curve, though single readings can be large; an effect the other way counts as inactive or inconclusive;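 also: IP1 builds up when IMPase is blocked and the TR-FRET signal falls; potency is read from the fitted curve at half-maximal effect; plate controls were basal vehicle for no effect and high inhibitor control for full effect; nearly all actives have a fitted effect of over 50% in size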
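Lithium-sensitised IP1 accumulation assay; M1-expressing CHO cells treated 30 min at 37C with compound. Competitive antibody detection by time-resolved FRET followed a 10 min room-temperature lysis step.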
IMPase inh: cell-permeable inhibitors of inositol monophosphatase (IMPase); AID 901; 120,000 tested, under 10 active; inhibition (IP1 accumulation), % at 46.1 µM; CHO-M1 cells, IP1 accumulation, HTRF TR-FRET ratio; P97697; active = well fitted curve in the direction sought with a large enough effect in the signal ratio, not every such curve was filed as active; inconclusive = small, poorly fitted or top-dose-only effect, or a change in a side signal; inactive = no such curve, though single readings can be large or run the other way; the % refers to the signal ratio;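 also: cells stimulated with carbachol in lithium chloride buffer; plate controls were DMSO basal wells for no effect and reference inhibitor wells for full effect; higher means more IMPase inhibition seen as more IP1 and lower FRET ratio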
Target sequence (P97697 whole entry, looked up): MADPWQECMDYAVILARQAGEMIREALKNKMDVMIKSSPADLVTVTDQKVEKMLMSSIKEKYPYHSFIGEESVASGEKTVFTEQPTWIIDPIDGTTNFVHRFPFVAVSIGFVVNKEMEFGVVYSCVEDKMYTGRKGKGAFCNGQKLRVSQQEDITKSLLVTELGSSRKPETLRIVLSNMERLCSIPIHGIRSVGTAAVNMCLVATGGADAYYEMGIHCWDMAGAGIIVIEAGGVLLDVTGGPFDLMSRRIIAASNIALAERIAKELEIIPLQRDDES
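Seeded CHO-M1 cells were dosed with compound at up to 46 uM, stimulated with carbachol for 30 min, then lysed in IP-One detection reagents. Higher IP1 lowers the TR-FRET signal.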
HPGD inh: HPGD (human) dehydrogenase inhibition; Potency, µM, for the others: at the highest dose activity change, negative = inhibition, actives largely listed as inhibitors; purified HPGD, NADH fluorescence kinetic, PGE2 substrate; P15428; actives 4.3% (n = 150,000); also: potency is read from the fitted curve at half-maximal effect
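NADH formation kinetics: reaction with 30 uM PGE2 and 1 mM NAD+ (final), 20 nM enzyme, Tris-HCl pH 8 with Tween 20, after 15 min compound preincubation at room temperature. Fluorescence change, last versus first of five reads.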
ALDH1A1 block: ALDH1A1 (human) enzyme inhibition. P00352. Purified ALDH1A1, NADH fluorescence, propionaldehyde substrate. Potency, µM (titrated, usually from 75.3 µM), for the others: at the top dose activity, negative = inhibition, actives largely listed as inhibitors. actives 7.3% (n = 220,000). AID 1030;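 also: potency is read from the fitted curve at half-maximal effect; plate controls were no enzyme wells and a reference inhibitor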
Target sequence (P00352 whole entry, looked up): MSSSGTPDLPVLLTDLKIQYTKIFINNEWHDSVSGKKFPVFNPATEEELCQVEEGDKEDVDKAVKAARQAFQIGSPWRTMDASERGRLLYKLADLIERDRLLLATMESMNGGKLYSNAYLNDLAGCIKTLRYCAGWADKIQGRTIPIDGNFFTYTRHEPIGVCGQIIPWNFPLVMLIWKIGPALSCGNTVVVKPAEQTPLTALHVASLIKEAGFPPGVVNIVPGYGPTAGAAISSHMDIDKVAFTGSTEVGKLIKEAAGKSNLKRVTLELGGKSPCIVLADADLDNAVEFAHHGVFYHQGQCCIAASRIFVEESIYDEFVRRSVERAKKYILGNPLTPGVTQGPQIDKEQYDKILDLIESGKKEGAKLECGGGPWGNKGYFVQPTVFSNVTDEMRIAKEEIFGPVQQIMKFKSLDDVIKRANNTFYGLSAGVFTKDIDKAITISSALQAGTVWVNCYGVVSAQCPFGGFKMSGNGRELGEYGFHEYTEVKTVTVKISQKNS
12-hLO inh: inhibitors of human 12-lipoxygenase (ALOX12). P18054. purified 12-hLO, xylenol orange hydroperoxide absorbance. Potency, µM (highest dose often 57.1 µM), inactives show top-dose activity change, negative = inhibition, actives largely listed as inhibitors. actives 0.12% (n = 150,000); active = well fitted curve in the direction sought with a large enough effect; inconclusive = small, poorly fitted or top-dose-only effect, or another doubt; inactive = no such curve, though single readings can be large; an effect the other way counts as inactive or inconclusive; also: potency is read from the fitted curve at half-maximal effect; nearly all actives have a fitted effect of over 55% in size
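Lipoxygenase turnover measured by absorbance at 573 and 405 nm after Fe-XO development. Human 12hLO 150 nM, arachidonate 40 uM, pH 7.0 Hepes buffer with detergent; 15 min compound preincubation, 30 min reaction.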
Numbers without * were called inactive; u = inconclusive; x = no result given; [ ] = remark or other dose. Unless noted, calls follow the shape of the dose curve; as a rule, active = well fitted inhibition curve with a large enough effect (not every such curve was filed as active); inconclusive = small, poorly fitted or top-dose-only effect, or another doubt; inactive = no such curve, though single readings can be large or run the other way. Unless noted, % is scaled to controls: 0 for no effect and ±100 for the full control effect.

SMILES	PNC inhibitor	IMPase Li cell	IMPase inh	HPGD inh	ALDH1A1 block	12-hLO inh
CC(=O)C1C(c2cn(-c3ccccc3)nc2-c2cccs2)NC(=O)NC1(O)C(F)(F)F (configuration not stated)	1	-15%[38.3 µM]	-7	-14%	22µM*	-9%
COC(=O)C1=C(C)N(Cc2ccccc2)C2=C3C(=O)CCCC3[C@@](O)(C(=O)OC)C(=O)N2C1c1ccccc1 (some centres not stated)	x	x	x	x	10%[13.5 µM]	x
N[C@@H](CCS(=O)O)C(=O)O	x	-9%	x	x	5%	x
Cc1ccc(/C=N/NC(=O)c2nn(C)cc2Cl)cc1	-16	-4%	x	-2%	6%	4%
CCS(=O)(=O)c1nc(S(=O)(=O)c2ccc(Cl)cc2)c(NCc2ccccn2)s1	x	-2%	x	x	13µM*	x
CCCNC(=O)c1ccc(C2SCC(=O)N2Cc2ccccc2)cc1 (configuration not stated)	u	18%	x	3.2µM*	-3%	3%
Cc1ccccc1NS(=O)(=O)c1cccc(-c2nnc(-c3ccccc3)o2)c1	-5	9%[38.3 µM]	5	u	-8%	-11%
COc1nc(N)nc2c1ncn2[C@@H]1C[C@H](O)[C@@H](CO)O1	x	-6%	x	-3%	8%[13.5 µM]	-1%[11.4 µM]
CCn1c(=O)cc(OCC(=O)Nc2ccc(OC)c(OC)c2)c2ccccc21	x	4%	x	x	16µM*	x
COc1ccc(-c2nc3cnc(N4CCN(C)CC4)nc3n(CCc3ccccc3)c2=O)cc1	x	-25%	x	x	u	x
N=C(N)SCc1ccc(Cl)cc1Cl (tested in a mixture with another compound)	x	-2%	x	u	6%[13.5 µM]	2%[11.4 µM]
CCCCn1c(SCC(=O)Nc2cc(C)on2)nc2ccccc2c1=O	u	5.6µM*	-1	u	u	3%
CC(CN1CCOCC1)OC(=O)c1ccccc1 (configuration not stated)	x	x	x	x	13%	x
COc1ccc2cc(CCNS(=O)(=O)c3ccc(C)cc3)c(=O)[nH]c2c1	x	x	8	x	x	x
CC(=O)Nc1ccc(S(=O)(=O)N(c2cccnc2)S(=O)(=O)c2ccc(NC(C)=O)cc2)cc1	-18	-1%	u	11µM*	-3%	-2%
Cc1cccc(-c2cc(=O)c3cc(Br)ccc3o2)c1	x	28%	4	-9%	-1%	-1%
Cc1oc2c(c1C(=O)c1ccc(Cl)cc1)C(=O)C(=O)c1ccccc1-2	95	43%[38.3 µM]	21	-26%	u	-5%
Cc1ccc(-c2nnc(Nc3ccc(O)cc3)c3ccccc23)cc1S(=O)(=O)NC(C)(C)CO	x	x	9	x	x	x
COc1cccc(CS(=O)(=O)c2nnnn2-c2ccc(F)cc2Br)c1	x	12%	x	-10%	u	x
O=C(N/N=C/C1C(c2ccccc2)C1(Cl)Cl)c1cccc(Cl)c1 (configuration not stated)	4	7%	3	-20%	7.1µM*	4%
Cc1cc(C)cc(NCC(=O)Nc2c(C)cccc2C)c1	-90*	8%	10	-22%	u	2%
COc1ccc(C[N+](C)(C)N)cc1OC	x	1%	x	-3%	-3%[13.5 µM]	-5%[11.4 µM]
CCCCC(=O)Nc1ccc(NC(=O)CC)cc1OC	-84*	10%[38.3 µM]	4	-11%	2%	6%
Cc1ccc(-n2nc(C)c3c2OC(N)=C(C#N)C3c2ccco2)cc1 (configuration not stated)	-8	9%[38.3 µM]	u	u	1.6µM*	-20%
CCn1c(Sc2ccc([N+](=O)[O-])cn2)nnc1-c1ccco1	x	-5%	x	x	4%	x
SMILES	PNC inhibitor	IMPase Li cell	IMPase inh	HPGD inh	ALDH1A1 block	12-hLO inh
O=C(O)CC1Sc2ccccc2NC1=O (configuration not stated)	17	-4%[38.3 µM]	9	-12%	-13%	-5%
CC(=O)c1ccc(-c2c(C)cc3oc(=O)cc(-c4ccccc4)c3c2C)cc1	x	20%	x	u	-15%	-1%[0.00818 µM]
Cc1cc(C)cc(Oc2c(C(F)(F)F)oc3cc(OCC(=O)NC4CCCCC4)ccc3c2=O)c1	x	x	-4	x	x	x
COc1cccc(N2CCN(C(=S)NCCc3ccccc3)CC2)c1	-92*	34%[38.3 µM]	18	-3%	-4%	-6%
Cc1c(C#N)c2ccccc2n1CC(=O)N1CCc2ccccc2C1	-9	11%[38.3 µM]	1	-15%	3%	-4%
Cc1ccc(NC(=O)COC(=O)C(NS(=O)(=O)c2ccc(Cl)cc2)C(C)O)cc1C (configuration not stated)	u	6%	x	-7%	1.3µM*	-1%
CCc1nnc(NC(=O)CSc2nnc(-c3ccccc3NC(=O)c3ccccc3)o2)s1	-8	u	6	u	-5%	2%
O=C1CC[C@H](NC(=O)c2ccccc2)C(=O)N1	x	1%	x	-11%	10%[13.5 µM]	-4%[11.4 µM]
CC(=O)O[C@]1(C)N=NC2(CCCCC2)O1	x	6%	x	-3%	-1%[13.5 µM]	-3%[11.4 µM]
CNS(=O)(=O)c1cc(-c2nnc(Nc3cc(C)ccc3C)c3ccccc23)ccc1C	x	x	7	x	x	x
Cc1cccc([C@H]2[C@@H]3C=CCC[C@@H]3C(=O)N2Cc2ccccc2)c1	x	9%	x	-17%	28µM*	-5%[0.00818 µM]
CCOc1ccc(OCc2ccc(C(=O)N3CCOCC3)cc2)cc1	23	16%	11	16µM*	3.5µM*	-1%
C1=CC2c3ccccc3NC(c3ccncc3)C2C1 (configuration not stated)	3	8%[38.3 µM]	5	22µM*	10µM*	-12%
c1ccc(-c2cc3c(N4CCCC4)ncnc3s2)cc1	x	24%	x	x	u	x
NC1CONC1=O (configuration not stated)	x	-5%	x	-8%	5%	-3%
CCOC(=O)c1ccc(NC(=O)c2ccc(NC(=O)c3ccccc3)cc2)cc1	-29	6%[38.3 µM]	2	-1%	6%	0%
Cc1cc(C)nc(SCC(=O)Nc2ccc(S(=O)(=O)N3CCCCC3)cc2)n1	18	28%[38.3 µM]	8	-18%	-12%	-7%
Cc1ccc(S(=O)(=O)/N=C(\Nc2cccc(C)c2)Nc2nc(C)cc(C)n2)cc1	-7	-8%	x	-14%	0.4µM*	3%
CCOC(=O)N1CCN(Cc2ccc(O)c3ncccc23)CC1	x	9%	x	x	25µM*	x
O=C(NCc1csc(-c2ccccc2)n1)c1cc(F)cc2c1OCOC2	x	x	x	x	-3%	x
Cc1ccc(SCc2ccc(C(=O)N3CCCCC3)cc2)cc1	x	18%	x	x	4µM*	x
COc1cc(NC(=O)c2cccc(C)c2)c(OC)cc1NC(=O)CN1CCCCC1	x	14%	x	x	u	x

Screening data: PubChem BioAssay, National Center for Advancing Translational Sciences (NCATS)
